PubChem BioAssay (Tox21)
Inconclusive results are not listed. Activity calls are given as the source filed them. Unless noted, calls come from the whole dose curve; as a rule, active = well fitted curve in the direction sought with a large enough effect in the repeat runs; inconclusive = weak or mixed curves; inactive = no such curve, though single readings can be large; an effect the other way counts as inactive or inconclusive.

Experiments:
[1] = qHTS assay to test for compound auto fluorescence at 535 nm (green) in HEK293 cells (AID 720680)
[2] = qHTS assay to test for compound auto fluorescence at 460 nm (blue) in HEK293 cell free culture (AID 720681)
Summary of the method: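 Test compounds were pinned into cell-free culture medium (DMEM with 10% FBS) and fluorescence was read directly at Ex/Em 405/460 nm. Signals were expressed as fluorescence equivalents of triamterene, with DMSO vehicle as control.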

[3] = qHTS assay to test for compound auto fluorescence at 590 nm (red) in HEK293 cell free culture (AID 720683)
Summary of the method: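 Tox21 10K library compounds were pinned into cell-free DMEM with 10% FBS and fluorescence was read at excitation 540 nm. Activity is expressed as Rose Bengal sodium equivalency.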

[4] = qHTS assay to test for compound auto fluorescence at 590 nm (red) in HepG2 cell free culture (AID 720684)
Summary of the method: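 Measured in medium alone (MEM containing 10% FBS) following pintool addition of compound; emission at 590 nm with 540 nm excitation, referenced to Rose Bengal sodium.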

[5] = qHTS assay to test for compound auto fluorescence at 460 nm (blue) in HepG2 cell free culture (AID 720685)
Summary of the method: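 Compound (23 nL) or DMSO pinned into cell-free MEM with 10% FBS; blue fluorescence read at 405/460 nm excitation/emission, expressed as auto-fluorescence equivalency to triamterene.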

[6] = qHTS assay to test for compound auto fluorescence at 535 nm (green) in HepG2 cell free culture (AID 720686)
[7] = target: Glucocorticoid receptor (Homo sapiens) (UniProt P04150); assay: qHTS assay to identify small molecule agonists of the glucocorticoid receptor (GR) signaling pathway (AID 720691; active = well fitted activation curve with a large enough effect in the signal ratio in the repeat runs, not every such curve was filed as active; the % refers to the signal ratio)
Sequence of Glucocorticoid receptor (Homo sapiens) (P04150 whole entry, looked up): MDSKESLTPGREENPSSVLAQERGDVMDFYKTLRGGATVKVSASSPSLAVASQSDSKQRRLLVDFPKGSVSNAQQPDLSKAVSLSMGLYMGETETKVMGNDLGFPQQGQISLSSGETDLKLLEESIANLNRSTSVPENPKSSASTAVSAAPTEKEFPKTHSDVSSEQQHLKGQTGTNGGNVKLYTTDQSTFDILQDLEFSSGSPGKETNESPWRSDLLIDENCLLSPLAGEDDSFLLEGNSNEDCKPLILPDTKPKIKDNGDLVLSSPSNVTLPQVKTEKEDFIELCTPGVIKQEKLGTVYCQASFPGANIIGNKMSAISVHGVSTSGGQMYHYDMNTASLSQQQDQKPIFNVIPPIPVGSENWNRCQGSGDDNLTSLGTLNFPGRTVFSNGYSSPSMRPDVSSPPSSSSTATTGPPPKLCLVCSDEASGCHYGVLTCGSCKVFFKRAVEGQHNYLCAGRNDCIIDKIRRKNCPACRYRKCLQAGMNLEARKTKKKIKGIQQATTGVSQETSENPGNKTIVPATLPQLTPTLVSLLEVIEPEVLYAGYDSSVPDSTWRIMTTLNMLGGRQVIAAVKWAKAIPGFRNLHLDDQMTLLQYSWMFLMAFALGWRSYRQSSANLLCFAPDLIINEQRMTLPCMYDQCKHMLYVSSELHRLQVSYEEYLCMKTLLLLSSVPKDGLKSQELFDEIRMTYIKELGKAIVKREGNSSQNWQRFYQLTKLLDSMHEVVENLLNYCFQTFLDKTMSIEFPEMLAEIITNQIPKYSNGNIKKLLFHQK
Summary of the method: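 Agonist mode in a HeLa line carrying a GRE-controlled beta-lactamase reporter. Compounds act for 18 h at 37 C before a 2 h room-temperature FRET substrate step and fluorescence reading.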

[8] = target: Glucocorticoid receptor (Homo sapiens) (UniProt P04150); assay: qHTS assay to identify small molecule antagonists of the glucocorticoid receptor (GR) signaling pathway (AID 720692; active = well fitted inhibition curve with a large enough effect in the signal ratio in the repeat runs, not every such curve was filed as active; the % refers to the signal ratio)
Summary of the method: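 Cells plated, rested 4 h at 37 C/5% CO2; compounds in DMSO pin-transferred; dexamethasone added to 5 nM final; 18 h at 37 C; B/G FRET substrate added, 2 h room temperature; fluorescence measured.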

[9] = qHTS assay for identifying genotoxic compounds that show differential cytotoxicity against isogenic chicken DT40 cell lines with known DNA damage response pathways - wild type cell line (AID 743012); note: nearly all actives have a fitted effect of over 60% in size
Summary of the method: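 Cells (DT40 wild type, 300/well) are treated with DMSO-dissolved compounds after a ~0.5 h pre-incubation and kept 40 h at 37 C/5% CO2. Viability is then measured by CellTiter-Glo luminescence following 30 min at room temperature.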

[10] = qHTS assay for identifying genotoxic compounds that show differential cytotoxicity against isogenic chicken DT40 cell lines with known DNA damage response pathways - Rev3 mutant cell line (AID 743014); note: nearly all actives have a fitted effect of over 55% in size
[11] = qHTS assay for identifying genotoxic compounds that show differential cytotoxicity against isogenic chicken DT40 cell lines with known DNA damage response pathways - Rad54/Ku70 mutant cell line (AID 743015); note: nearly all actives have a fitted effect of over 60% in size
[12] = qHTS assay to identify small molecule antagonists of the androgen receptor (AR) signaling pathway - cell viability counter screen (AID 743033; note: nearly all actives have a fitted effect of over 45% in size)
[13] = qHTS assay to identify small molecule antagonists of the androgen receptor (AR) signaling pathway using the MDA cell line - cell viability counter screen (AID 743041; note: nearly all actives have a fitted effect of over 45% in size)
Summary of the method: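 Viability counter screen run alongside the AR antagonist reporter: cells seeded 5 h before compound, R1881 added, 16 h incubation at 37C without CO2, fluorescent CellTiter-Fluor signal quantified.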

[14] = qHTS assay to identify small molecule antagonists of the thyroid receptor (TR) signaling pathway - cell viability counter screen (AID 743064); note: nearly all actives have a fitted effect of over 50% in size
Summary of the method: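 In rat pituitary GH3.TRE-Luc reporter cells co-exposed to compound and 1 nM T3 for 23.5 h, cytotoxicity was assessed with CellTiter-Fluor in the same wells, read by fluorescence.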

[15] = qHTS assay to test for compound auto fluorescence at 460 nm (blue) in HepG2 cells (AID 720687)
Summary of the method: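 Cells (2,000/well in MEM with 10% FBS) attached overnight at 37 C, then were exposed to compound or DMSO for 1 hr at 37 C, 5% CO2. Fluorescence read at Ex/Em 405/460 nm, expressed as triamterene-equivalent signal.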

[16] = qHTS assay to identify small molecule antagonists of the glucocorticoid receptor (GR) signaling pathway - cell viability counter screen (AID 720693); note: nearly all actives have a fitted effect of over 55% in size
[17] = target: Androgen receptor (Homo sapiens) (UniProt P10275); assay: qHTS assay to identify small molecule antagonists of the androgen receptor (AR) signaling pathway (AID 743035; active = well fitted inhibition curve with a large enough effect in the signal ratio in the repeat runs, not every such curve was filed as active; the % refers to the signal ratio)
Sequence of Androgen receptor (Homo sapiens) (P10275 whole entry, looked up): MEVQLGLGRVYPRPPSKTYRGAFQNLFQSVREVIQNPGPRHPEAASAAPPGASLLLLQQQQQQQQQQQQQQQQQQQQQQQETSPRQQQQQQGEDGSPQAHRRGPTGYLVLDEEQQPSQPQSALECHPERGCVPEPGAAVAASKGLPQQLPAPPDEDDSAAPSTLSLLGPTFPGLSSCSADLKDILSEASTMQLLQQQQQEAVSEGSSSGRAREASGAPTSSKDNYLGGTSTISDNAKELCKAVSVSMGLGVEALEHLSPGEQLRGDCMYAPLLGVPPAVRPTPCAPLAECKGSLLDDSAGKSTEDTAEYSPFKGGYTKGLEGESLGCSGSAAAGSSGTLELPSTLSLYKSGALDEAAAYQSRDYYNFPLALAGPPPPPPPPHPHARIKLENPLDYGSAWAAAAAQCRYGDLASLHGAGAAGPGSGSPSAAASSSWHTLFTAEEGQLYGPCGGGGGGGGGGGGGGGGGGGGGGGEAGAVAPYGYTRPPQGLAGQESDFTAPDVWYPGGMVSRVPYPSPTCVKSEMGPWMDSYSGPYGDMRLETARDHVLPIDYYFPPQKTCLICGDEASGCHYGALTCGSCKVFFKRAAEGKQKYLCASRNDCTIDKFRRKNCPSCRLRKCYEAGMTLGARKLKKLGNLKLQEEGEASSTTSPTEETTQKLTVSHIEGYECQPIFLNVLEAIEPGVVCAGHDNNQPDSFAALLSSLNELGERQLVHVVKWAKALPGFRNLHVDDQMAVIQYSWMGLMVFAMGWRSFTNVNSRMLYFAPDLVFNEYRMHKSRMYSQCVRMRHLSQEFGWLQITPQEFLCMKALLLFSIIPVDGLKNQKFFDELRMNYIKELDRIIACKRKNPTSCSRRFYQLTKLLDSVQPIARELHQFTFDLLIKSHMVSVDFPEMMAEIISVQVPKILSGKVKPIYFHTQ
Summary of the method: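 Antagonism is scored as loss of R1881-driven beta-lactamase reporter expression in HEK293 cells carrying the reporter under a UAS element, after 16 h co-treatment at 37C and a 2 h room-temperature FRET substrate read.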

[18] = target: Androgen receptor (Homo sapiens) (UniProt P10275); assay: qHTS assay to identify small molecule agonists of the androgen receptor (AR) signaling pathway using the MDA cell line (AID 743040; note: nearly all actives have a fitted effect of over 20% in size)
Summary of the method: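 Luminescence from ONE-Glo, read after 30 min at room temperature, reflects MMTV-driven luciferase in MDA-kb2 cells (AR- and GR-responsive). Treatment lasted 16 h at 37C, 0% CO2.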

[19] = target: Androgen receptor (Homo sapiens) (UniProt P10275); assay: qHTS assay to identify small molecule antagonists of the androgen receptor (AR) signaling pathway using the MDA cell line (AID 743042; note: nearly all actives have a fitted effect of over 55% in size)
Summary of the method: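 MDA-kb2 cells (human breast carcinoma, stably carrying an MMTV-luciferase reporter responsive to AR and GR) were plated at 3,000 cells/well and preincubated 5 hr at 37C, then given compound plus R1881 agonist for 16 h. ONE-Glo luminescence was read.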

Measured: Potency

N=C(N)N
not listed: [15] | [16] | [17] | [18] | [19]
inactive: all other assays above

CC(=O)SC[C@@H](C)C(=O)N1CCC[C@H]1C(=O)N[C@@H](Cc1ccccc1)C(=O)O
not listed: [7] | [8] | [17] | [18] | [19]
inactive: all other assays above

COc1cc(C(=O)NC2CCCNC2)cc(OC)c1OC (configuration not stated)
not listed: [8] | [14] | [17] | [18] | [19]
inactive: all other assays above

CNC(C)=O
not listed: [4] | [8] | [12] | [13] | [16] | [17] | [18] | [19]
inactive: all other assays above

O=Cc1ccc(C(=O)O)cc1
not listed: [8] | [15] | [17] | [18] | [19]
inactive: all other assays above

C/C=C(\C)C=O
not listed: [7] | [8] | [12] | [15] | [17] | [18] | [19]
inactive: all other assays above

O=C(O)/C=C(\CC(=O)O)C(=O)O
not listed: [7] | [8] | [17] | [18] | [19]
inactive: all other assays above

CCCCCCCOC(C)=O
not listed: [7] | [8] | [17] | [18] | [19]
inactive: all other assays above

C=CC(=O)OCCOCCOCC
not listed: [6] | [8] | [16] | [17] | [18] | [19]
inactive: all other assays above

Nc1nc(Cl)cc(Cl)n1
not listed: [4] | [11] | [13] | [14] | [15] | [17] | [18] | [19]
inactive: all other assays above

Cc1ccc(N)nc1
not listed: [4] | [7] | [8]
inactive: all other assays above

CC1(C)S[C@@H]2[C@H](NC(=O)Cc3ccccc3)C(=O)N2[C@H]1C(=O)O (tested in a mixture with another compound)
not listed: [8] | [17] | [18] | [19]
inactive: all other assays above

C=C(C)C(=O)OCCOC1CC2CC1C1C=CCC21 (configuration not stated)
inactive: [1] | [2] | [3] | [5] | [6] | [15] | [16] | [12] | [13] | [14]
